Bioassay records as filed in PubChem BioAssay.
The entries come from a sample that favours hits as a whole.
FBPA Giardia inh – blocks Giardia fructose-bisphosphate aldolase activity; Potency, µM (series often up to 59.6 µM), most hits filed as inhibitors; AID 2451; purified Giardia FBPA; A8B2U2; 290,000 tested, 0.71% active; note: nearly all actives have a fitted effect of over 55% in size
Target sequence (A8B2U2 whole entry, looked up): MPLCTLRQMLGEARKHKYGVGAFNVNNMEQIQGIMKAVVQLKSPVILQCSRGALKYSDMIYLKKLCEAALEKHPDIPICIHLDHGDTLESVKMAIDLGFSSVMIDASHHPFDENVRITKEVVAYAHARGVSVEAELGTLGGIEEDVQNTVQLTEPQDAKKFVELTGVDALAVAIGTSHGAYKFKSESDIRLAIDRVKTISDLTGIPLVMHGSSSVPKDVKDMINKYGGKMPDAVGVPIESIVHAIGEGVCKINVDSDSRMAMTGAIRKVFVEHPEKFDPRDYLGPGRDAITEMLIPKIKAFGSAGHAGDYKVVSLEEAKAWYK
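40 nM FBPA preincubated 10 min at RT with compound (up to 57.5 uM final), then substrate plus GAPDH/TPI/NAD/arsenate coupling and diaphorase/resazurin added. Fluorescence read after 20 min at RT, 525/598 nm.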
CHX counter – counter-screen hit for Shiga toxin inhibitors, cycloheximide; cell reporter, cycloheximide protein synthesis inhibition counterscreen; max response, %; 300,000 tested, 12% active; AID 2314; in the data active = max response mostly above about 13%, no sharp cut-off; inactive = mostly below about 14%; note: read at 38.3 µM for the half of the compounds with a filed dose
LmPK inh – LmPK (Leishmania mexicana) enzyme inhibition; Q27686; purified LmPK, Kinase-Glo ATP luminescence, 1 h; Potency, µM (top dose mostly 57.5 µM), actives largely listed as inhibitors; 290,000 tested, 0.37% active; AID 1721
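In 50 mM imidazole pH 7.2 with 7 mM MgCl2, LmPK (0.1 nM) turned over PEP (0.5 mM) and ADP (0.1 mM) for 1 h at room temperature. Luciferase read-out of ATP.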
RE007 growth inh – less growth of the S. pombe RE007 Vpr strain; S. pombe RE007 Vpr strain, BacTiter-Glo ATP luminescence, 24 h; Potency, µM (doses to about 92.2 µM), most hits filed as inhibitors; 360,000 tested, 0.21% active; active = well fitted falling curve with a large enough effect; inconclusive = small, poorly fitted or top-dose-only effect; inactive = no such curve, though single readings can be large or run the other way; note: nearly all actives have a fitted effect of over 50% in size
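Fission yeast RE007 carrying one integrated HIV-1 vpr copy, seeded at OD 0.01 in PMG+AL medium with 23 nL pinned compound. Grown 24 h at 30 degrees; viability read by BacTiter-Glo luminescence after 5 min.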
Tb PYK inh – inhibitors of Trypanosoma brucei pyruvate kinase | Q57TT1 | Potency, µM (top dose mostly 76.8 µM), actives largely listed as inhibitors | AID 624173 | 410,000 tested, 0.12% active | TbPYK enzyme, Kinase-Glo Plus ATP luminescence, 45 min; note: nearly all actives have a fitted effect of over 50% in size
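T. brucei PYK with substrate was exposed to pin-transferred compounds across a concentration series, then started with 130 uM ADP (final). After 45 min at room temperature, Kinase-Glo Plus luminescence was read, normalized and curve-fitted.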
Shiga inhibitor – blocks Shiga toxin action in Vero cells; Vero cells, Shiga toxin protein synthesis inhibition reporter; inhibition, % at 38.7 µM; 290,000 tested, 9.2% active; in the data active = inhibition mostly above about 28%, no sharp cut-off; inactive = mostly below about 43%
Of the large screens only hits and unclear results are named; the others gave an inactive call. Unless noted, calls come from the whole dose curve; as a rule, active = well fitted curve in the direction sought with a large enough effect; inconclusive = small, poorly fitted or top-dose-only effect, or another doubt; inactive = no such curve, though single readings can be large; an effect the other way counts as inactive or inconclusive.

CC(=O)Cc1nsc(NC(=O)c2ccc(-c3ccc(F)cc3)o2)n1	CHX counter 16
c1ccc2c(c1)CCN2CCN1CCc2ccccc21	RE007 growth inh inconclusive
CCOc1ccc(C2C(=O)N(C3CCCCCC3)CC(=O)N2Cc2ccc(C)cc2)cc1OC (configuration not stated)	none (no result: FBPA Giardia inh, CHX counter, LmPK inh, RE007 growth inh, Shiga inhibitor)
CCOC(=O)Cc1csc(NC(=O)/C=C\c2ccccc2Cl)n1	CHX counter 23, Shiga inhibitor 53
COc1ccc(OC)c2sc(N3CCCCC3)nc12	CHX counter 35.9, RE007 growth inh inconclusive, Shiga inhibitor 66.2
C/C(=N\OC(=O)c1ccccc1)c1cc(-c2ccc(Cl)cc2)no1	none
CN(C)c1ccc(/C=N/NC(=O)c2ccco2)cc1	CHX counter 40.6, LmPK inh 15.8µM
O=C(N/N=C/c1cccs1)c1cnccn1	Shiga inhibitor 32
CC(=O)Nc1ccccc1C(=O)OCc1ccc(F)cc1	CHX counter 32.0
Cc1nc2sc(-c3ccccc3)nn2c(=O)c1Br	CHX counter 56, LmPK inh inconclusive, RE007 growth inh inconclusive, Shiga inhibitor 94
O=C(CCN1CCc2ccccc21)c1ccc2c(c1)OCCO2	CHX counter 26, RE007 growth inh inconclusive
COc1cccc(C(=O)Nc2ccccc2NC(=O)c2cccc(OC)c2)c1	none (no result: Shiga inhibitor)
CCn1nc(NC(=O)c2ccco2)c2cc3cc(C)ccc3nc21	CHX counter 9.8
CC(c1ccco1)N(C(=O)c1ccccc1NS(=O)(=O)c1ccc(Cl)cc1)c1ccccn1 (configuration not stated)	none
Cn1c(=O)cnc2cnc(OCc3ccccc3)nc21	none (no result: CHX counter, LmPK inh, RE007 growth inh, Tb PYK inh, Shiga inhibitor)
CCOC(=O)c1ccc2[nH]c(CSc3nnc(-c4cccc(F)c4)n3C)cc(=O)c2c1	none (no result: FBPA Giardia inh, CHX counter, LmPK inh, RE007 growth inh, Shiga inhibitor)
CC(C(=O)NC1CCCCC1)N(Cc1ccc(F)cc1)C(=O)c1snc(C(N)=O)c1N (configuration not stated)	none (no result: FBPA Giardia inh)
O=C1Nc2ccccc2Nc2ncccc21	none
COc1ccccc1NC(=O)Nc1nc(CC(=O)Nc2cc(F)ccc2F)cs1	none (no result: FBPA Giardia inh, CHX counter, LmPK inh, Shiga inhibitor)
CCCCC/C=C\C/C=C\C/C=C\C/C=C\CCCCCC(=O)NCCCC(=O)O	none (no result: CHX counter, LmPK inh, RE007 growth inh, Tb PYK inh, Shiga inhibitor)
CCOC(=O)c1ccc(NC(=O)N2CCN(Cc3ccccc3)CC2)cc1	CHX counter 15
Cc1cccc(C)c1NC(=O)N1CCC(C(N)=O)(N2CCCCC2)CC1	none (no result: FBPA Giardia inh, CHX counter, LmPK inh, RE007 growth inh, Shiga inhibitor)
CC1=C/C(=N\N=C2\NC(=O)C(CC(=O)Nc3ccccc3)S2)CC(C)(C)C1 (configuration not stated)	none
CC(C)=CCC/C(C)=C\CC/C(C)=C\CC/C=C(\C)CC/C=C(\C)CCC=C(C)C	none (no result: FBPA Giardia inh, CHX counter, LmPK inh, RE007 growth inh, Shiga inhibitor)
CN(C)c1ccc(/C=N/NC(=O)c2ccnn2C)cc1	CHX counter 24, LmPK inh 8.9µM, Tb PYK inh inconclusive, Shiga inhibitor 58
CN(C)S(=O)(=O)NCCNc1ccc(C(F)(F)F)cc1[N+](=O)[O-]	CHX counter 12
Cc1ccccc1CNC(=O)CCS(=O)(=O)c1cc2c3c(c1)CCN3C(=O)CC2	none (no result: FBPA Giardia inh, CHX counter, LmPK inh, RE007 growth inh, Shiga inhibitor)
Cc1ccccc1N1C(=O)c2cc(S(N)(=O)=O)c(Cl)cc2N[C@H]1C	none (no result: CHX counter, LmPK inh, RE007 growth inh, Tb PYK inh, Shiga inhibitor)
Cc1ccc2[nH]c(C(=O)N3CCCCC3)cc2c1	CHX counter 26.5 (no result: Shiga inhibitor)
O=C(COc1ccc(Cl)cc1)Nc1ccc2c(c1)CCC2	none
Cc1ccc(-n2ncc3c(Nc4ccccc4C)ncnc32)cc1	none (no result: FBPA Giardia inh, CHX counter, LmPK inh, RE007 growth inh, Shiga inhibitor)
COc1ccc(/C=C/C(=O)c2cc(Cl)ccc2O)c(OC)c1	CHX counter 25, Shiga inhibitor 50
COc1ccc(CCNC(=O)c2cnn(-c3cccc(C)c3)c2C2CCN(C(=O)OC(C)(C)C)CC2)cc1OC	none (no result: FBPA Giardia inh, CHX counter, LmPK inh, RE007 growth inh, Shiga inhibitor)
CN(C)c1ccc(/C=N/NC(=O)C[n+]2ccccc2)cc1	none (no result: FBPA Giardia inh, CHX counter, LmPK inh, Shiga inhibitor)
CC1CCN(S(=O)(=O)c2ccc3c(c2)oc(=O)n3CC(=O)NCc2ccc(F)cc2)CC1	none (no result: FBPA Giardia inh, CHX counter, LmPK inh, RE007 growth inh, Shiga inhibitor)
CN1C[C@@H]2C[C@H]1CN2c1cc2c(cc1F)c(=O)c(C(=O)O)cn2C1CC1	none (no result: FBPA Giardia inh, CHX counter, LmPK inh, RE007 growth inh, Shiga inhibitor)
Clc1ccc(C2=NN(c3ccccc3)C(c3ccco3)C2)cc1 (configuration not stated)	CHX counter 44, Shiga inhibitor 75
Cc1nnc(NC(=O)c2ccccc2Br)s1	CHX counter 24
Cc1ccc(OCCCN2CCOCC2)c([N+](=O)[O-])c1	CHX counter 36, Shiga inhibitor 74
Cc1cc(C)n(-c2nnc(C)n2/N=C/c2cc(Br)ccc2OCc2ccccc2)n1	CHX counter 20.2
